Bioassay records from PubChem BioAssay.
Cardio protect – protects H9c2 cardiomyocytes from peroxide injury; H2O2 injury protection, ATPLite, 2 h; actives 0.63% (n = 360,000); protection from H2O2 cell death, % at 20 µM;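 active means compounds giving at least 50% protection of heart cells from peroxide-induced death in the single-dose screen, raw or plate-pattern-corrected value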
SUMO HTRF inh – inhibitors of human SUMOylation (UBC9) | P63279 | HTRF SUMOylation assay, SAE1/SAE2 + UBC9, in vitro | inhibition, % at 35 µM | actives 0.36% (n = 290,000) | AID 2006; in the data active means inhibition above about 50%, passing the limit was not always enough
Target sequence (P63279 whole entry, looked up): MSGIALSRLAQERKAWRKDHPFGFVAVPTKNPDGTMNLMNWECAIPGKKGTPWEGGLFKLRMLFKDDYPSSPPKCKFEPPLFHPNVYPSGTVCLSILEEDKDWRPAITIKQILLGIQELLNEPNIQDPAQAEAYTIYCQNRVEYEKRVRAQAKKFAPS
ALR inh – blocks human ALR sulfhydryl oxidase activity. P55789. purified ALR, DTT oxidation, H2O2 HRP-luminol luminescence. inhibition, % (concentration not given with the values). actives 3.8% (n = 290,000). AID 485317;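 active means mean replicate inhibition above about 79%, with every replicate also reaching it, limit read from the data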
Target sequence (P55789 whole entry, looked up): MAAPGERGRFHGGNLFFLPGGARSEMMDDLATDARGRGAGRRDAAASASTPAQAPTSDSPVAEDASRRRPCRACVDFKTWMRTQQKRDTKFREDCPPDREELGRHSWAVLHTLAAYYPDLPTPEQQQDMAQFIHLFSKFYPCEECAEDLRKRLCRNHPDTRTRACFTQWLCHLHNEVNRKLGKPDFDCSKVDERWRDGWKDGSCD
NTR1 agonist – NTR1 (human) agonism; P30989; NTR1-U2OS beta-arrestin-GFP spot imaging, agonist mode; activation, % at 20 µM; actives 0.17% (n = 330,000); AID 493036;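 active means activation at or above 40% of the spot to cytoplasm intensity ratio, with at least 20 cells analyzed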
A number is an active result; - = inactive; . = no result given. Sampled rows, rich in hits. Any-hit rate of the full collection: about 3.9%.

SMILES | Cardio protect | SUMO HTRF inh | ALR inh | NTR1 agonist
CC1Cc2nc(SCC(=O)N3CCOCC3)n(-c3ccccc3)c(=O)c2S1 (stereo not given) | - | - | 99 | -
COc1cc(/C=N/NC(=O)CCN2CCN(c3ccccc3)CC2)cc(OC)c1OC | - | - | 93 | -
O=C(CCc1nnc2ccc(NCc3ccco3)nn12)N1CCN(c2ccccc2F)CC1 | - | - | - | -
Cc1ccc2nc(N/C(=N/S(=O)(=O)c3cccs3)c3ccccc3Cl)sc2c1 | - | - | - | -
O=C(COc1ccc2ccc(=O)oc2c1)N1CCN(C(=O)C2COc3ccccc3O2)CC1 (stereo not given) | - | - | - | -
N#Cc1c(-c2ccco2)cc(-c2ccccn2)nc1N | 88 | - | - | -
CCS(=O)(=O)c1ccc2oc(SCC(=O)Nc3ccc(OC)cc3OC)nc2c1 | - | - | - | -
COc1ccc(-c2csc(NC(=O)CSc3nc(C)cs3)n2)cc1 | - | . | - | -
O=C(O)c1cc(S(=O)(=O)N2CCOCC2)ccc1N1CCCCC1 | - | - | - | -
N#Cc1ccccc1OCC(=O)Nc1nc(-c2ccccn2)cs1 | 63 | . | . | .
O=C(Nc1nnc(C2CC2)o1)c1ccc(S(=O)(=O)N2CCCc3ccccc32)cc1 | - | - | 96.4 | -
COc1ccc(-n2c(SCC(=O)Nc3sc4c(c3C#N)CCCC4)nnc2-c2ccccc2OC)cc1 | - | - | - | -
O=C(c1ccc(CS(=O)Cc2ccc(Cl)cc2)o1)N1CCN(c2ccccn2)CC1 (stereo not given) | - | - | - | -
CCC1(CC)NC(=O)N(CC(=O)OCC(=O)Nc2ccccc2OC(F)F)C1=O | - | . | - | -
O=C(NCC1CCCO1)C(c1cccs1)N(C(=O)c1ccc(-c2ccccc2)[nH]1)C1CCCC1 (stereo not given) | - | - | - | -
Cc1sc2nc(CN3CCC(C)CC3)nc(Cl)c2c1C | . | - | 97.3 | -
CNc1ccc(C2(O)C(=O)c3ccccc3C2=O)cc1 | - | - | 83.2 | -
COc1ccc(-c2nc(CN3CCC(C(=O)NC4CC4)CC3)c(C)o2)cc1OC | - | - | - | -
COc1ccc(OC)c(CNc2ccc3c(c2)nc(C)n3C)c1 | - | - | 85 | -
CCC(C(=O)N1CCCC1)n1nc(C)c2c(C)n(-c3ccccc3)nc2c1=O (stereo not given) | - | - | - | -
C=CCOc1ccc(CNc2ccc3[nH]c(=O)[nH]c3c2)cc1 | - | - | 99 | -
CCn1c(=O)c(C(=O)Nc2ccc(C)cc2)c(O)c2ccccc21 | - | - | - | -
CCCN(CC(=O)Nc1ccccc1C)C(=O)COc1c(C)cccc1C | - | . | - | -
N#C/C(=N\Nc1ccc(Cl)cc1)C(N)=S | - | - | 94.4 | -
COC(=O)CSC1=C(C#N)C(c2ccc(C)o2)CC(=O)N1 (stereo not given) | - | - | - | -
SMILES | Cardio protect | SUMO HTRF inh | ALR inh | NTR1 agonist
Cc1nc2ccccc2c2oc(C(=O)NC3CC3)cc12 | - | - | - | -
Cc1nc2cc(C(=O)OCC(=O)NC3CCS(=O)(=O)C3)ccc2n1-c1ccccc1 (stereo not given) | - | - | - | -
CCN1CCN(C(=O)CS(=O)Cc2nc(-c3ccc(OC)cc3)oc2C)CC1 (stereo not given) | - | - | 99.0 | -
COc1ccc(N(CC(=O)Nc2ccc(Cc3ccncc3)cc2)S(=O)(=O)c2ccccc2)cc1 | - | - | . | -
O=C(Cc1ccccc1)NNC(=S)NC(=O)c1cccs1 | - | - | 97 | -
COc1cc(NCc2ccccc2O)c2ncccc2c1 | - | - | . | -
Cc1nc([N+](=O)[O-])c(Sc2nc3ccccc3n2C)n1Cc1ccccc1 | - | - | 98 | -
CCC(C)(C(=O)NC1CCCC1)N(C)C(=O)c1ccccn1 (stereo not given) | - | - | - | -
COc1ccc(C(=O)N2CCN(c3ccc(NC(=O)Cc4ccccc4)cc3)CC2)cc1 | - | - | - | -
COc1ccc(C(=O)CSc2nc(SC)ns2)cc1OC | - | - | . | -
CC(C)c1ccc(NC2CCCN(C(=O)CCN3CCCCC3=O)C2)cc1 (stereo not given) | - | - | 97 | -
O=C(COc1ccccc1)N1CCN=C1SCc1cccnc1 | - | - | 100 | -
CCOC(=O)Cc1c(C)nc2c(-c3cccc(Br)c3)cnn2c1C | - | - | - | -
COc1ccc(N2CCN(C(CNC(=O)c3ccco3)c3ccco3)CC2)cc1 (stereo not given) | - | . | 90.8 | -
CCOC(=O)N1CCN(C(=O)CSCc2nc(-c3ccccc3C)oc2C)CC1 | - | - | 98.8 | -
Cn1c(CNc2ccc(O)cc2)nc2ccccc21 | - | - | 98.9 | -
Cc1cc(C)c(S(=O)(=O)Nc2ccc3c(c2)CCC3)c(C)c1 | - | - | - | -
COc1ccccc1-c1cc(C(=O)Nc2c(C)n(C)n(-c3ccccc3)c2=O)no1 | - | - | 96.9 | -
COc1cccc(NC(=O)c2ccc3c(c2)N(CC(=O)N2CCCCC2)C(=O)C(C)(C)O3)c1 | - | - | . | -
Cc1nc(-c2cccc(S(=O)(=O)N3CC(C)CC(C)C3)c2)cs1 (stereo not given) | - | - | - | -
O=S(=O)(c1ccccc1)N1CCN(Cc2ccccc2)c2ccccc21 | - | . | . | .
CN(Cc1ccco1)S(=O)(=O)c1nnc(NC(=O)c2cccc(Cl)c2)s1 | - | . | 96.4 | -
COc1ccc(C(=O)Nc2cc(C(=O)c3ccccc3)c(C)oc2=O)cc1 | - | - | - | -
O=C(O)c1ccc(N=N/C(=N\Nc2ccc(C(=O)O)cc2)c2ccccc2)cc1 | - | . | 98 | -
Cc1nonc1NC(=O)N1CCCC1 | - | - | - | -
SMILES | Cardio protect | SUMO HTRF inh | ALR inh | NTR1 agonist
Cc1ccccc1CSCC(=O)Nc1c(C)n(C)n(-c2ccccc2)c1=O | - | - | 98.3 | -
Cc1nc(N/N=C/c2cccc(F)c2)cc(N2CCOCC2)n1 | - | - | - | -
C[n+]1ccc(/C=C/c2c[nH]c3ccc(F)cc23)cc1 | - | - | - | -
O=C(COc1ccccc1[N+](=O)[O-])N/N=C/c1ccc(OC(=O)c2ccco2)cc1 | - | - | - | -
O=c1cc(CN2CCCCCC2)nc2sccn12 | - | - | - | -
S=C(NCC1CCCO1)N1CCN(c2ccccc2)CC1 (stereo not given) | - | - | 97.8 | -
OCCNc1nc(NCc2ccccc2)c2ccccc2n1 | - | - | . | -
COc1ccc(N2CCN(C(CNC(=O)c3ccco3)c3cccnc3)CC2)cc1 (stereo not given) | - | - | 89.0 | -
CCN(CC)CCn1c2c(c(SCC(=O)Nc3nccs3)nc1=O)CCCC2 | - | . | 98 | -
COc1cc(OC)cc(-c2c(C#Cc3ccsc3)c3cc(-c4ccc5[nH]ccc5c4)ccc3n2C)c1 | - | . | - | -
COc1cc(NC(=O)c2ccc(-c3cn[nH]c3)c3ccoc23)cc(OC)c1OC | 66 | . | . | .
Cc1cc2ncn(C(=O)c3ccc(F)cc3)c2cc1C | - | - | 98 | -
C#CCOCCOCCOCCNc1nc(N2CCN(C(=O)CCCCCCCCCCNC(=O)Cn3cc(C[C@@H](C)O)nn3)CC2)nc(N2CCN(C(=O)CCCCCCCCCCNC(=O)Cn3cc(C[C@@H](C)O)nn3)CC2)n1 | 80 | . | - | -
CC1CCCCC1NC(=O)COC(=O)c1c2c(nc3ccccc13)/C(=C/c1ccco1)CC2 (stereo not given) | - | 65.0 | - | .
COc1ccc(N/N=C(/C#N)S(=O)(=O)C(C)(C)C)cc1 | - | - | 98 | -
CCc1ccccc1NC1=NCC(=O)N1C1CCCCC1 | - | - | - | -
Cc1cc(OCC(=O)NNC(=S)NC(=O)c2ccc(Br)o2)ccc1Cl | - | - | 88 | -
CCOc1ccc(CSC(=N)N)cc1 | - | - | 98 | -
